Results from PubChem BioAssay AID504832 (National Center for Advancing Translational Sciences (NCATS), 2011).
Among all 310,000 compounds or so, about 18,000 (5.8%) were called active. Entries that show only a call come without a potency. Inconclusive results (about 22%) are left out. Calls follow the shape of the dose curve; as a rule, active = well fitted inhibition curve with a large enough effect; inconclusive = small, poorly fitted or top-dose-only effect, or another doubt; inactive = no such curve, though single readings can be large or run the other way. The full list was thinned out, with actives kept by preference.

Assay: Primary qHTS for delayed death inhibitors of the malarial parasite plastid, 48 hour incubation
Conditions: P. falciparum luciferase growth in erythrocytes; series mostly up to 28.7 µM
Excerpt: The goal of this screen is to discover new antimalarial compounds that act by inhibiting the development of the apicoplast in the malarial parasite Plasmodium falciparum. The biochemical processes that make this organelle essential for erythrocytic stage parasites are not well understood. However, antibiotics such as azithromycin and tetracycline, which target the apicoplast translational machinery, have a potent antimalarial effect.
We have developed a cell-based assay that measures parasite growth based on the expression of an integrated copy of a firefly luciferase reporter. To detect small molecules that cause this "delayed death" phenotype, erythrocytes infected with the luciferase-expressing parasites were incubated with compounds for either one or two generations, corresponding to 48 and 96 hours, respectively. Compounds that inhibit parasite growth in the second generation, but not the first, should be enriched in antimalarials that target the apicoplast. Growth inhibition is detected by a decrease in luciferase activity.
Assay Provider: David Fidock and Eric Ekland, Columbia University
Keywords: NIH Roadmap, MLPCN, MLI, MLSMR, qHTS, NCGC, qHTS, malaria, luciferase, viability
Four microliters of culture medium (RPMI 1640 with 0.5% w/v Albumax (GIBCO), 24 mM sodium bicarbonate and 10 ug/mL gentamycin) were dispensed by a Multi-drop Combi into white solid 1536-well plates (Grenier) and 23 nL compound was added by a pin tool. Four microliters of infected erythrocytes (2% hematocrit, 0.1% parasitemia final concentration) in culture medium were dispensed and the plates incubated for 48 hours at 37 C in 5% CO2. Two microliters of luciferase detection reagent was added and luminescence was detected by a ViewLux (PerkinElmer) reader.
Potency is read from the fitted curve at half-maximal effect.

| SMILES | Potency | activity change, negative = inhibition |
| --- | --- | --- |
| CCOC(=O)c1ccc(NC(=O)c2nc[nH]c2C(=O)NCc2ccccc2)cc1 | inactive |  |
| Cc1nc2ccccn2c(=O)c1NC(=O)c1cccs1 | inactive |  |
| O=C(Nc1ccc(OCC(=O)N2CCOCC2)cc1)c1cc(F)c(F)cc1Cl | inactive |  |
| COc1ccc(C)cc1Nc1nc(C)nc2c1oc1ccccc12 | inactive |  |
| Cc1ccc(Cl)cc1N1CCN(C(=O)c2cccc3c(=O)c(C)c(-c4ccccc4)oc23)CC1 | 9.28 µM (active) |  |
| Cc1ccc(N=C2SCCCN2C(=O)c2cccc(N3C(=O)CCC3=O)c2)cc1Cl | inactive |  |
| CS(=O)(=O)N(CC(=O)N1CCN(Cc2ccc3c(c2)OCO3)CC1)c1ccc2c(c1)OCO2 | inactive |  |
| O=C(NCc1cccnc1)c1cc(S(=O)(=O)N2CCOCC2)c(Cl)cc1Cl | inactive |  |
| Cc1nn(C(C)C(=O)NCCC2=CCCCC2)c(=O)c2nn(-c3ccccc3)c(C)c12 (centres undefined) | inactive |  |
| O=C(O)C1CCCCC1C(=O)N1CCN(S(=O)(=O)c2ccc(F)cc2)CC1 (centres undefined) | inactive |  |
| Cc1ccc(COC(=O)CN2C(=O)NC3(CCCC3)C2=O)cc1 | inactive |  |
| c1ccc(-n2nnnc2-c2cccnc2)cc1 | inactive |  |
| CC(=O)NCCn1c(SCC(=O)Nc2ccc(C)cc2)nc2ccccc2c1=O | inactive |  |
| COc1ccc(CC(=O)NC(C)CCc2ccccc2)cc1 (centres undefined) | inactive |  |
| Cc1ccc(Nc2nnc(SCC(=O)c3cc4ccccc4o3)s2)cc1C | inactive |  |
| COc1ccc(CNC(=O)C(c2ccc(O)cc2)N(Cc2ccco2)C(=O)c2snc(C(N)=O)c2N)cc1 (centres undefined) | 13.1 µM (active) |  |
| Cc1ccccc1CSCCNC(=O)c1ccc(Cl)c(S(=O)(=O)N2CCOCC2)c1 | 11.7 µM (active) |  |
| COc1ccc(S(=O)(=O)Nc2ccccc2C(=O)N2CCCC2)cc1C | inactive |  |
| COc1ccc(CCN2CC(C(=O)NCCN3CCNC3=O)CCC2=O)cc1 (centres undefined) | inactive |  |
| CCC1CCC2(CC1)NC(=O)N(CC(=O)Nc1ccc(OC)cc1)C2=O (centres undefined) | inactive |  |
| COC(=O)c1ccc(C(=O)OC)c(NC(=S)N2CCN(c3cc(Cl)ccc3C)CC2)c1 | inactive |  |
| CCn1c(SC(C)C(=O)Nc2ccc(N3CCOCC3)cc2)nnc1-c1ccco1 (centres undefined) | inactive |  |
| CN(CC(=O)Nc1cccc(F)c1)C(=O)CC1CCCC1 | inactive |  |
| CC(OC(=O)CCCOc1ccccc1)C(=O)Nc1ccc(Cl)cn1 (centres undefined) | inactive |  |
| NC(=O)c1cc2ccccc2o/c1=N/NC(=O)c1cccc(F)c1 | inactive |  |
| CCOC(=O)c1cc(NC(=O)c2cccnc2)cc(C(=O)OCC)c1 | 2.94 µM (active) |  |

| SMILES | Potency | activity change, negative = inhibition |
| --- | --- | --- |
| CC(Sc1nn(-c2ccc(Cl)cc2)c(=S)s1)C(=O)NCC1CCCO1 (centres undefined) | inactive |  |
| S=c1[nH]cc(-c2ccc(Cl)cc2)n1-c1ccccc1 | 1.85 µM (active) |  |
| COc1ccc([C@H]2CC(=O)C=C(/C=C/c3ccccc3)C2)cc1 | inactive |  |
| COc1cc(OC)c2ccc(=O)oc2c1C(CCN1CCN(c2ccccc2)CC1)c1ccc2c(c1)OCO2 (centres undefined) | 11.7 µM (active) |  |
| Cc1cccc(C(=O)Nc2nnc(S(=O)(=O)N3CCCCCC3)s2)c1 | inactive |  |
| CCc1noc(C)c1C(=O)Nc1nc2ccc(OC)cc2s1 | inactive |  |
| Cc1c(C)c(C)c(S(=O)(=O)NCCc2ccccn2)c(C)c1C | inactive |  |
| O=C(C1CC1)N1N=C(c2ccc(Br)cc2)CC1(O)C(F)(F)F (centres undefined) |  | -12.6% [at 0.00184 µM] (inactive) |
| Cc1cc(C)cc(NC(=O)CN2C(=O)c3ccccc3C2=O)c1 | inactive |  |
| CCC1CCCCN1CCCNC(=O)c1cc2c(Cl)nc3ccccc3c2s1 (centres undefined) | 11.7 µM (active) |  |
| COC(=O)C1=C(c2cccc(OCc3ccccc3)c2)C[C@@H]2CC[C@H]1N2C(=O)NNCc1ccccc1 | 8.28 µM (active) |  |
| c1ccc(-c2noc(-c3cccs3)n2)nc1 | inactive |  |
| Cc1ccc(CNC(=O)C(=O)c2cn(CC(=O)N3CCOCC3)c3ccccc23)cc1 | inactive |  |
| COCCNC(=O)C(c1ccc(C)o1)N(Cc1cccs1)C(=O)c1snc(C(N)=O)c1N (centres undefined) | inactive |  |
| CCOc1ccc(C(C)=O)cc1COC(=O)CN1C(=O)NC2(CCCC2)C1=O | 13.1 µM (active) |  |
| COc1ccc(NC(=O)CSc2nc(C)cs2)cc1 | inactive |  |
| O=C(COc1ccc(Cl)cc1Cl)N/N=C/c1ccccn1 | inactive |  |
| O=S(=O)(NC1CCCCC1N1CCCCC1)c1ccc(Cl)cc1 (centres undefined) | inactive |  |
| CN(Cc1ccccc1)C(=O)C(=O)c1cn(CC(=O)N2CCCC2)c2ccccc12 | inactive |  |
| O=C(NNC(=O)c1ccco1)Nc1ccccc1 | inactive |  |
| C=CCn1c(SCC(=O)NCCCO)nc2sc3c(c2c1=O)CCC3 | inactive |  |
| CS(=O)(=O)Nc1ccccc1N=C(c1ccccc1)c1ccccc1 | inactive |  |
| Cc1ccc(C)c(N2CCN(C(=O)CCCCn3c(=O)[nH]c4ccccc4c3=O)CC2)c1 | inactive |  |
| COC(=O)c1ccc2c(C(C)(C)O)c(C(C)(C)O)[nH]c2c1 | inactive |  |
| O=C(Nc1ccc(S(=O)(=O)N2CCCCCC2)cc1)c1c(F)cccc1F | inactive |  |
| CCc1nnc(NC(=O)CSc2nc3ccccc3c(=O)n2CCCOC)s1 | inactive |  |

| SMILES | Potency | activity change, negative = inhibition |
| --- | --- | --- |
| Cc1ccccc1-c1nc(C#N)c(NCc2ccco2)o1 | inactive |  |
| COc1ccc(C(C(=O)NC2CCCCC2)N(C(=O)Cc2c[nH]c3ccccc23)c2ccccc2)cc1OC (centres undefined) | 13.1 µM (active) |  |
| C#CCOCCOCCOCCNc1nc(N2CCN(C(=O)[C@H](CCCCN)n3cc(CCC(=O)O)nn3)CC2)nc(N2CCN(C(=O)[C@H](CCCCN)n3cc(CC(C)O)nn3)CC2)n1 (some centres undefined) | inactive |  |
| CCOC(=O)c1ccc(-c2ccc(C(=O)Nc3cccnc3)o2)cc1 | 2.62 µM (active) |  |
| O=C(O)[C@@H](S)[C@H](S)C(=O)O | 4.26 µM (active) |  |
| Cc1occc(=O)c1OCc1ccc(F)cc1 | inactive |  |
| COC(=O)[C@]1(C)CCC[C@@]2(C)C3CC[C@]4(OC(C)=O)C[C@@]3(CCC21)CC4=NO (some centres undefined) | inactive |  |
| COC(=O)c1ccccc1Sc1c(/C=N/OCc2ccc(Cl)cc2)c(C(F)(F)F)nn1C | 1.85 µM (active) |  |
| O=C(NCCC1CCCCN1S(=O)(=O)c1cccs1)C(=O)Nc1ccc(F)cc1F (centres undefined) | inactive |  |
| CC1CCCC(C)N1C(=O)COC(=O)COc1ccccc1C#N (centres undefined) | inactive |  |
| Cc1cc(C)c(CN2CCN(C(=O)Cn3ccc(NC(=O)OCc4ccccc4)nc3=O)CC2)c(C)c1 | inactive |  |
| COC(=O)c1cccc(N(C(=O)CNC(=O)c2cccs2)C(C(=O)NCC2CCCO2)c2ccc(OC)c(OC)c2)c1 (centres undefined) | inactive |  |
| CC(Sc1nnc(-c2ccccc2F)n1C1CC1)C(N)=O (centres undefined) | inactive |  |
| CCC1(c2ccccc2)C(=O)NC(=O)N(C)C1=O (centres undefined) | 16.9 µM (active) |  |
| Cc1ccc(-n2c(Cc3cccs3)nnc2SCC(=O)OC(C)C)cc1 | 11.7 µM (active) |  |
| O=C(NNC(=O)C(O)c1ccccc1)NC1CCCCC1 (centres undefined) | inactive |  |
| O=C(Nc1nnc(C2CC2)s1)c1cc(Cl)sc1Cl | inactive |  |
| COc1ccc(-c2n[nH]c(C)c2-c2ccccc2OC)c(O)c1 | 9.28 µM (active) |  |
| O=C(OCc1ccc([N+](=O)[O-])cc1)C1CC(=O)N(Cc2ccccc2Cl)C1 (centres undefined) | inactive |  |
| CCOc1cccc(=O)c2c(C)n(CC3CCCO3)c(C)c12 (centres undefined) | 14.7 µM (active) |  |
| O=C(NCc1ccccn1)C1CCN(S(=O)(=O)c2ccc(Br)cc2)CC1 | inactive |  |
| Cc1ccccc1NC(=O)Cc1nc(COC(=O)c2cccnc2Cl)cs1 | inactive |  |
| Clc1ccc2nc3c(c(-c4ccccc4)c2c1)CNCC3 | 13.1 µM (active) |  |
| CC1CCCN(CCCNC(=O)CN2C(=O)COc3ccc(S(=O)(=O)N4CCOCC4)cc32)C1 (centres undefined) | inactive |  |
| COC(=O)C1(C)NC(c2ccc(C)cc2)C2C(=O)N(c3ccc(F)cc3)C(=O)C21 (centres undefined) | inactive |  |
| CC1=C(C(N)=O)C(c2ccc(F)cc2)n2nc(CCCO)nc2N1 (centres undefined) | inactive |  |

| SMILES | Potency | activity change, negative = inhibition |
| --- | --- | --- |
| CCOC(=O)c1c(NC(=O)CCC(=O)NCc2ccco2)sc2c1CCCC2 | inactive |  |
| C[C@H](NC(=O)c1nc[nH]c1C(=O)N[C@@H](C)C(=O)OC(C)(C)C)C(=O)OC(C)(C)C | 9.28 µM (active) |  |
| OCC1(Cc2ccccc2C(F)(F)F)CCN(Cc2cccc3cnccc23)CC1 | 11.7 µM (active) |  |
| Cc1ccccc1CN1CCN(CC(=O)NCc2ccccn2)C1=O | inactive |  |
| O=C(NCc1ccco1)C(c1ccncc1)N(C(=O)Cn1nnc2ccccc21)c1ccccc1 (centres undefined) | inactive |  |
| O=C(NCc1ccc(Cl)cc1)C1CCN(S(=O)(=O)c2cccs2)CC1 | inactive |  |
| Cn1c(SCC(=O)N2CCCC2)nnc1-c1cccs1 | inactive |  |
| Cc1ccc(F)cc1NC(=O)CSCc1c(C)noc1C | inactive |  |
| COc1cc(/C=C/C(=O)O)cc(S(=O)(=O)Nc2ccccc2C(=O)NCCc2ccccc2)c1OC | inactive |  |
| Cc1c(C=O)n(C)n(-c2ccccc2)c1=O | inactive |  |
| COc1ccccc1N(C)C(=O)c1cc(S(=O)(=O)N2CCc3ccccc32)cn1C | 11.7 µM (active) |  |
| CCC(=O)c1ccc(OC(=O)/C=C/c2cc(OC)c(OC)c(OC)c2)cc1 | inactive |  |
| CCC1CCCCN1CCCNC(=O)Cn1nc(-c2ccccc2)ccc1=O (centres undefined) | inactive |  |
| COc1cccc(CNC(=O)COC(=O)CN2C(=O)NC3(CCCCC3C)C2=O)c1 (centres undefined) | inactive |  |
| COc1ccc2nc(SCc3ccccc3)nc(C)c2c1 | inactive |  |
| CCCOc1ccccc1C(=O)NCCCC(=O)O | inactive |  |
| Cc1cccc(NS(=O)(=O)c2ccc([N+](=O)[O-])cc2)n1 | inactive |  |
| COC(=O)c1c(C)[nH]c(C(=O)/C=C/c2ccc(Cl)cc2)c1C | 4.65 µM (active) |  |
| COc1ccc(C2CC(c3ccccc3)=NN2C(=O)CSc2nccc(=O)[nH]2)cc1 (centres undefined) | inactive |  |
| Cc1ccc(Cl)c(OCC(=O)N2CCc3ccccc3C2)c1 | inactive |  |
| NC(=O)C1CCN(C(=O)c2ccc(F)c(S(=O)(=O)N3CCOCC3)c2)CC1 | inactive |  |
| CCc1ccc(-c2nn(-c3ccccc3)cc2CSC(=N)N)cc1 | 4.15 µM (active) |  |
| CCCn1c(N)c(C(=O)CSc2nnc3n2CCCCC3)c(=O)[nH]c1=O | inactive |  |
| Cc1cccc(NC(=O)c2cccc(C(=O)Nc3cccc(C)c3C)n2)c1C | inactive |  |
| O=C(O)c1ccc(OCC2CCCO2)cc1 (centres undefined) | inactive |  |
| Cc1ccc(C2=NN(C(=O)CSc3nc(N)cc(N)n3)C(c3ccco3)C2)cc1 (centres undefined) | inactive |  |
